This passage reports growth inhibition results from PubChem BioAssay (NCI).

A short description of assay [1]: NCI Yeast Anticancer Drug Screen. Data for the rad50 strain (AID 155).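 Further: 0% = growth of vehicle-only cultures of the same strain.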 To be noted: S. cerevisiae rad50 strain growth inhibition, hits give high values. The method, boiled down:
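Readout: growth inhibition relative to vehicle-treated cultures. Compound exposure was carried out in a genetically defined yeast strain deficient in DNA damage repair.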

Assay [2] is described as follows: NCI Yeast Anticancer Drug Screen. Data for the mec2-1 strain (AID 157). To be noted: S. cerevisiae mec2-1 strain, hits give high values. An outline of the steps:
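Yeast mec2-1 mutant treated with compound. Readout: growth inhibition vs vehicle controls.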

Assay [3] is described as follows: NCI Yeast Anticancer Drug Screen. Data for the sgs1 mgt1 strain (AID 161).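 Further: 0% = growth of cultures given vehicle only.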 The settings on record: S. cerevisiae sgs1 mgt1 strain, hits give high values. The method, boiled down:
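Mutant yeast exposed to compound; growth scored against vehicle-only wells.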

Assay [4] can be described thus: NCI Yeast Anticancer Drug Screen. Data for the cln2 rad14 strain (AID 165).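 Further: 0% = growth equal to vehicle treated cultures.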 The settings on record: S. cerevisiae cln2 rad14 strain, hits give high values. An outline of the steps:
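cln2 rad14 yeast strain; compound exposure; growth inhibition read vs vehicle controls.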

Assay [5] can be described thus: NCI Yeast Anticancer Drug Screen. Data for the bub3 strain (AID 167). The settings on record: S. cerevisiae bub3 mutant strain, hits give high values. An outline of the steps:
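Readout: yeast growth inhibition, expressed relative to vehicle-only wells. The test organism is a mutant strain from a panel with lesions in DNA repair or checkpoint genes.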

Assay [6] can be described thus: NCI Yeast Anticancer Drug Screen. Data for the mlh1 rad18 strain (AID 175). To be noted: S. cerevisiae mlh1 rad18 strain growth inhibition, hits give high values. An outline of the steps: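 Yeast w/ defined DNA-repair lesions; compound exposure; growth vs vehicle controls → % inhibition.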
Setting [7] is: at 5.0 µM (retest, dose inferred, filed as 0.5).
Setting [8] is: at 50.0 µM (retest, dose inferred, filed as 5.0).

About 79,000 compounds went through this panel and 15% of them were active in at least one assay; those are over-represented in the sample as a whole. A number with no mark means an inactive call. Active and inactive are the calls of the source. No stated cut-off is given here; in the data, active means growth inhibition above about 70%; inactive means the rest.

For `c1ccc(Nc2cccc3ccccc23)cc1`, the growth inhibition in assay [1] (setting [7]) was -4%; in assay [1] (setting [8]), 95% (active); in assay [1] (at 50.0 µM), 94.8% (active); in assay [2] (setting [7]) it was -5%; in assay [2] (setting [8]) it was 81% (active); in assay [2] (at 50.0 µM), 96.2% (active). Also, the growth inhibition was -3% in assay [3] (setting [7]); 62% in assay [3] (setting [8]); 95.8% (active) in assay [3] (at 50.0 µM); -1% in assay [4] (setting [7]); 32% in assay [4] (setting [8]); 95.1% (active) in assay [4] (at 50.0 µM). Further, the growth inhibition in assay [5] (setting [7]) is 43%; in assay [5] (setting [8]), 95% (active); in assay [5] (at 50.0 µM), 91.5% (active); in assay [6] (setting [7]), -1%; in assay [6] (setting [8]) it was 88% (active); in assay [6] (at 50.0 µM), 95.5% (active).

In the case of `CN(C)c1ccc2c(c1)N(C)c1ccccc1C2(Cl)c1ccccc1` (stereo not given), the growth inhibition in assay [1] (setting [7]) was 96% (active); in assay [1] (setting [8]) it was 99% (active); in assay [1] (at 50.0 µM) it was 99.2% (active); in assay [2] (setting [7]), 99% (active); in assay [2] (setting [8]) it was 100% (active); in assay [2] (at 50.0 µM) it was 99.5% (active). The growth inhibition is 90% (active) in assay [3] (setting [7]); 99% (active) in assay [3] (setting [8]); 99.3% (active) in assay [3] (at 50.0 µM); 70% (active) in assay [4] (setting [7]); 98% (active) in assay [4] (setting [8]); 99.2% (active) in assay [4] (at 50.0 µM). Also, the growth inhibition was 89% (active) in assay [5] (setting [7]); 99% (active) in assay [5] (setting [8]); 99.3% (active) in assay [5] (at 50.0 µM); 95% (active) in assay [6] (setting [7]); 99% (active) in assay [6] (setting [8]); 99.4% (active) in assay [6] (at 50.0 µM).

As for `c1cc[c]([Sn]([S]c2ccccn2)([c]2ccccc2)[c]2ccccc2)cc1`, the growth inhibition is 100% (active) in assay [1] (setting [7]); 99% (active) in assay [1] (setting [8]); 99.5% (active) in assay [1] (at 50.0 µM); 100% (active) in assay [2] (setting [7]); 99% (active) in assay [2] (setting [8]); 99.5% (active) in assay [2] (at 50.0 µM). Moreover, the growth inhibition in assay [3] (setting [7]) is 99% (active); in assay [3] (setting [8]), 99% (active); in assay [3] (at 50.0 µM), 99.1% (active); in assay [4] (setting [7]) it was 99% (active); in assay [4] (setting [8]), 99% (active); in assay [4] (at 50.0 µM), 97% (active). Besides, the growth inhibition in assay [5] (setting [7]) is 96% (active); in assay [5] (setting [8]), 99% (active); in assay [5] (at 50.0 µM), 99.2% (active); in assay [6] (setting [7]) it was 99% (active); in assay [6] (setting [8]) it was 99% (active); in assay [6] (at 50.0 µM), 99.2% (active).

Take `N#CC1=C(N)OC(/C=C/c2ccccc2)=C(C#N)C1c1ccccc1` (stereo not given): the growth inhibition in assay [1] (setting [7]) was 33%; in assay [1] (setting [8]), 81% (active); in assay [1] (at 50.0 µM) it was 90.2% (active); in assay [2] (setting [7]), 25%; in assay [2] (setting [8]), 81% (active); in assay [2] (at 50.0 µM), 76.3% (active). Also, the growth inhibition in assay [3] (setting [7]) was 30%; in assay [3] (setting [8]), 91% (active); in assay [3] (at 50.0 µM) it was 93.6% (active); in assay [4] (setting [7]), 33%; in assay [4] (setting [8]), 86% (active); in assay [4] (at 50.0 µM), 101% (active). Further, the growth inhibition is 23% in assay [5] (setting [7]); 81% (active) in assay [5] (setting [8]); 75% (active) in assay [5] (at 50.0 µM); 19% in assay [6] (setting [7]); 86% (active) in assay [6] (setting [8]); 88.3% (active) in assay [6] (at 50.0 µM).

For the compound `CCCCCCCCCCNCCSSCCNC(C)=O`, the growth inhibition in assay [1] (setting [7]) was 89% (active); in assay [1] (setting [8]), 98% (active); in assay [1] (at 50.0 µM), 99.2% (active); in assay [2] (setting [7]), 87% (active); in assay [2] (setting [8]) it was 99% (active); in assay [2] (at 50.0 µM), 99.4% (active). In addition, the growth inhibition was 97% (active) in assay [3] (setting [7]); 99% (active) in assay [3] (setting [8]); 99.3% (active) in assay [3] (at 50.0 µM); 79% (active) in assay [4] (setting [7]); 92% (active) in assay [4] (setting [8]); 98.4% (active) in assay [4] (at 50.0 µM). For the same compound, the growth inhibition is 90% (active) in assay [5] (setting [7]); 98% (active) in assay [5] (setting [8]); 99.5% (active) in assay [5] (at 50.0 µM); 90% (active) in assay [6] (setting [7]); 99% (active) in assay [6] (setting [8]); 99.3% (active) in assay [6] (at 50.0 µM).

As for `CC(O[Si](C)(C)C(C)(C)C)C(=O)Sc1ccccn1` (stereo not given), the growth inhibition in assay [1] (setting [7]) was -1%; in assay [1] (setting [8]), 66%; in assay [1] (at 50.0 µM) it was 95.3% (active); in assay [2] (setting [7]) it was -9%; in assay [2] (setting [8]), 97% (active); in assay [2] (at 50.0 µM) it was 97.2% (active). For the same compound, the growth inhibition in assay [3] (setting [7]) is -6%; in assay [3] (setting [8]), 54%; in assay [3] (at 50.0 µM) it was 95.5% (active); in assay [4] (setting [7]), -10%; in assay [4] (setting [8]), 84% (active); in assay [4] (at 50.0 µM) it was 85.9% (active). The growth inhibition in assay [5] (setting [7]) is -6%; in assay [5] (setting [8]) it was 99% (active); in assay [5] (at 50.0 µM), 93.9% (active); in assay [6] (setting [7]), -9%; in assay [6] (setting [8]), 48%; in assay [6] (at 50.0 µM), 94.7% (active).

Turning to `Cc1ccc(O)c(-c2cscn2)c1`, the growth inhibition in assay [1] (setting [7]) is 49%; in assay [1] (setting [8]) it was 68%; in assay [1] (at 50.0 µM) it was 62.6%; in assay [2] (setting [7]), 39%; in assay [2] (setting [8]), 60%; in assay [2] (at 50.0 µM) it was 6.95%. For the same compound, the growth inhibition in assay [3] (setting [7]) was 15%; in assay [3] (setting [8]), 22%; in assay [3] (at 50.0 µM), 55.5%; in assay [4] (setting [7]), 65%; in assay [4] (setting [8]), 72% (active); in assay [4] (at 50.0 µM), 31.5%. In addition, the growth inhibition in assay [5] (setting [7]) was 46%; in assay [5] (setting [8]) it was 50%; in assay [5] (at 50.0 µM) it was 48.5%; in assay [6] (setting [7]) it was 47%; in assay [6] (setting [8]), 59%; in assay [6] (at 50.0 µM), 85.7% (active).

Take `CN(C)C1CCC2C(=C1OC(=O)c1ccccc1)C=Cc1ccccc12` (stereo not given): the growth inhibition in assay [1] (setting [7]) is -1%; in assay [1] (setting [8]) it was 11%; in assay [1] (at 50.0 µM), 25%; in assay [2] (setting [7]), 2%; in assay [2] (setting [8]), 16%; in assay [2] (at 50.0 µM) it was 13.4%. Further, the growth inhibition in assay [3] (setting [7]) is 13%; in assay [3] (setting [8]), 38%; in assay [3] (at 50.0 µM), 31.9%; in assay [4] (setting [7]), 4%; in assay [4] (setting [8]), 7%; in assay [4] (at 50.0 µM), -1.4%. Moreover, the growth inhibition in assay [5] (setting [7]) was 0%; in assay [5] (setting [8]) it was 12%; in assay [5] (at 50.0 µM), 22.9%; in assay [6] (setting [7]) it was 21%; in assay [6] (setting [8]) it was 53%; in assay [6] (at 50.0 µM), 67.5%.

`c1ccc2cc3c(ccc4cccc[n+]43)cc2c1`: the growth inhibition in assay [1] (setting [7]) was 17%; in assay [1] (setting [8]), 28%; in assay [1] (at 50.0 µM), 34.3%; in assay [2] (setting [7]), 20%; in assay [2] (setting [8]), 52%; in assay [2] (at 50.0 µM) it was 18%. In addition, the growth inhibition is 23% in assay [3] (setting [7]); 53% in assay [3] (setting [8]); 35.6% in assay [3] (at 50.0 µM); 30% in assay [4] (setting [7]); 29% in assay [4] (setting [8]); 71.5% (active) in assay [4] (at 50.0 µM). For the same compound, the growth inhibition in assay [5] (setting [7]) is -4%; in assay [5] (setting [8]), 8%; in assay [5] (at 50.0 µM) it was 27.7%; in assay [6] (setting [7]), 10%; in assay [6] (setting [8]) it was 45%; in assay [6] (at 50.0 µM) it was 29.9%.

`C=CCNC(=O)NC(=O)CSC1=NNC2(C(=O)N1)c1ccccc1-c1ccccc12`: the growth inhibition in assay [1] (setting [7]) is -4%; in assay [1] (setting [8]), 74% (active); in assay [1] (at 50.0 µM), 85.2% (active); in assay [2] (setting [7]), -21%; in assay [2] (setting [8]), 65%; in assay [2] (at 50.0 µM), 78.7% (active). The growth inhibition in assay [3] (setting [7]) was -11%; in assay [3] (setting [8]), 85% (active); in assay [3] (at 50.0 µM) it was 87.1% (active); in assay [4] (setting [7]) it was 2%; in assay [4] (setting [8]), 82% (active); in assay [4] (at 50.0 µM), 85.7% (active). Also, the growth inhibition in assay [5] (setting [7]) is -16%; in assay [5] (setting [8]), 91% (active); in assay [5] (at 50.0 µM), 86.5% (active); in assay [6] (setting [7]), -6%; in assay [6] (setting [8]), 88% (active); in assay [6] (at 50.0 µM) it was 86.7% (active).
